Over roughly 33,000 sequences, “E-score (-0.5 to 0.5)” has its median near -0.032; the highest 2% begin near 0.36. Only a selection was taken, and the highest values are over-represented in it overall.
target: T1, Sko1 (UniProt Q02100); assay: PBM E-score (8-mer binding enrichment) (E-score (-0.5 to 0.5)); higher = stronger / more preferred TF binding; conditions: protein concentration: 200 nM; construct: GST-full length
T1 sequence: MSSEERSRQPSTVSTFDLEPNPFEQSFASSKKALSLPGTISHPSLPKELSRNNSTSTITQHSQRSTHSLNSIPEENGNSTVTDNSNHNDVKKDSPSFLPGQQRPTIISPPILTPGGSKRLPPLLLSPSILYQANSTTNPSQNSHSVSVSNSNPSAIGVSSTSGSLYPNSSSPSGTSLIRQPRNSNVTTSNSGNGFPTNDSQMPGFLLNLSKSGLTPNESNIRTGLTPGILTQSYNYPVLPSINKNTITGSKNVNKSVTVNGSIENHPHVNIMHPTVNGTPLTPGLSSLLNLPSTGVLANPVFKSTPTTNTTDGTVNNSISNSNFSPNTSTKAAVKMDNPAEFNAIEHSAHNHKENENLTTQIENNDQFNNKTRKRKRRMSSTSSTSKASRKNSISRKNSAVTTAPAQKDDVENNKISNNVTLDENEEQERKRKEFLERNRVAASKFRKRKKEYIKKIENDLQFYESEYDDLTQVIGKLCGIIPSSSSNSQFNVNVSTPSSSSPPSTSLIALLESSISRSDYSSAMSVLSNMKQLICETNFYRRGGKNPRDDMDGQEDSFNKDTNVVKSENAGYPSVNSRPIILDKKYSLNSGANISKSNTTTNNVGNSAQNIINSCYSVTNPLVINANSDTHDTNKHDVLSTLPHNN
Description: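 Universal 'all 10-mer' protein binding microarrays (Agilent AMADID 015681) probed with GST-tagged S. cerevisiae TFs (full-length or DBD) made by in vitro transcription/translation (PURExpress), about 100-200 nM. Bound TF was detected with fluorescent anti-GST. Each ungapped 8-mer (which stands for itself and its reverse complement) is scored by the PBM enrichment score (E-score), a modified Wilcoxon-Mann-Whitney statistic from -0.5 to +0.5, computed with the Universal PBM Analysis Suite. Scale: above 0.35 generally sequence-specific binding.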

Sequence	PBM E-score
ACGTAAAC	0.459
CACGTGTA	0.399
ACGACGAG	0.00694
ATCAGGTG	-0.0909
AGACGTCT	0.271
ATCTGTAG	-0.0704
AGACGTAC	0.395
CGGACGTC	0.292
CATTACGG	0.292
GTCGTAGA	0.166
ACCAAGGC	-0.197
CCTTACCC	-0.149
ATTTTACG	0.383
TAGCGCGA	-0.0664
ATCACTCA	0.0754
CCGTACCA	-0.118
CTTGATGC	-0.116
AGACGTTA	0.283
GGCGAAAA	0.0196
ACCTTTCC	-0.271
ACATTACA	0.28
ACACCTTG	0.00022

Sequence	PBM E-score
AAAGAACT	-0.0725
ACATATGT	0.29
TTGTGAAA	0.119
CCTGCGTC	0.122
ATGTGACG	0.44
GGGGTAGA	-0.0788
GTCGTATA	0.269
CGCTGAGA	-0.0923
CGCAGCTC	-0.0758
GCCCGTCA	-0.00134
CTACGTAA	0.489
CCTCACAG	-0.175
CCGTCATA	0.368
CGCTGACC	-0.15
GTACGTGA	0.416
GCTATGAC	0.364
CGATTACC	-0.0987
GGTCGTCA	0.38
ACGCACAA	0.262
CCGAGATA	0.00305
GATGACCC	-0.0957
ACCTGGCG	-0.109

Sequence	PBM E-score
ACGTCTCC	0.322
ACGTAGAC	0.415
CACGATCG	0.0307
AACGTTTC	0.199
ATACATCA	0.382
ACTCTCAA	-0.00162
CGTCAGTC	0.375
CGTACGTC	0.45
AGGCGTAA	0.206
AGACAGTG	-0.112
GATTCGTA	0.251
CAGCAGGC	-0.22
CATCATAG	0.361
ATACCGTG	-0.0765
GCGTGTGA	0.107
TACGCGCA	0.209
AACTGGTC	-0.112
CGTTCGAG	0.189
AACGTAGA	0.357
GACACGGA	-0.224
ACCGGCCT	-0.0244
ATCGTCGC	0.0155

Sequence	PBM E-score
GCGTATCA	0.131
CACGATGG	-0.0649
ACAACCGG	-0.197
AATTCAAA	0.193
AGTAATGC	0.0678
AATTGGGT	0.12
ATTCTATG	0.0207
GATCCACA	-0.0832
ACGCAAGC	0.327
AAGCGTAA	0.241
ATAGGTGC	-0.114
CCATTACG	0.438
CAGGTTTC	-0.0189
GAAACCCC	-0.221
AAGCACGG	-0.00706
AACTAATT	0.182
CCGACGTA	0.415
CCAGTACG	0.215
CGTAGCAC	0.295
AGAGTCAT	-0.0362
